Test results taken from PubChem BioAssay (EPA / NIEHS).
Activity calls are given as the source filed them. Rule for the calls: active = hit-call score of the fitted dose curve at least 0.9, where 1 is the maximum; inactive = score below 0.9.

What was measured:
[1] = ATG_CRE_CIS: Attagene CIS-FACTORIAL HepG2 Assay for human cAMP Responsive Element (CRE) binding protein 3 (AID 2282926); conditions: HepG2 CRE cis-reporter, Attagene multiplexed mRNA; actives raise or lower the signal
In short: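 Endogenous transcription factor activity read via CRE-regulated reporter transcripts in transfected HepG2 cells. After 24 h exposure, RNA was reverse-transcribed, amplified, fluorescently labelled and sized by capillary electrophoresis; gain or loss fitted against DMSO.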

[2] = molecular target: CCAAT/enhancer-binding protein beta (Homo sapiens) (UniProt P17676); test: ATG_C_EBP_CIS: Attagene CIS-FACTORIAL HepG2 Assay for human CCAAT/Enhancer Binding Protein (C/EBP) beta (AID 2282927); conditions: HepG2 Attagene cis-factorial transcription factor reporter; actives raise or lower the signal
Sequence of CCAAT/enhancer-binding protein beta (Homo sapiens) (P17676 whole entry, looked up): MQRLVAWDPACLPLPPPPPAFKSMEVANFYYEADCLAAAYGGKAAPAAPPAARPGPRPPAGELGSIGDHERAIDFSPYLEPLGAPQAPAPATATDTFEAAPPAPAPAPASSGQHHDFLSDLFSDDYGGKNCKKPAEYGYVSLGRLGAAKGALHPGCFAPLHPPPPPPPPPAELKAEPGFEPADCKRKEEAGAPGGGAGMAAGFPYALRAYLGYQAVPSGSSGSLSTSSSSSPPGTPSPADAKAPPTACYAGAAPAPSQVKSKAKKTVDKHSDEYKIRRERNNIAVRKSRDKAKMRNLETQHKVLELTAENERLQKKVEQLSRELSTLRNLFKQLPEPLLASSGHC
In short: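 HepG2 transiently transfected with multiplexed reporter units under cis-regulatory promoters reporting endogenous C/EBPb activity. After 24 h exposure, reporter mRNA assayed by RT-PCR, fluorescent labelling, HpaI digestion and capillary electrophoresis; bidirectional fitting versus DMSO.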

[3] = ATG_CMV_CIS: Attagene CIS-FACTORIAL HepG2 Assay for human CMV (Internal Marker) (AID 2282928); conditions: HepG2 CMV promoter reporter, transcription factor profiling; actives raise or lower the signal;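 note: endpoint acts as a background internal control marker rather than a target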
In short: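 Fluorescence intensity of RT-PCR-derived reporter fragments, resolved by capillary electrophoresis, gives the signal. HepG2 liver cells bearing transfected cis-element reporters were treated 24 h; activity in either direction was fit relative to DMSO-treated controls.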

[4] = ATG_DR4_LXR_CIS: Attagene CIS-FACTORIAL HepG2 Assay for human Liver X Receptor (LXR), DR4 submotif (AID 2282929); conditions: HepG2 Attagene DR4 cis-reporter, mRNA transcription; actives raise or lower the signal
In short: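 After transient transfection with multiplexed cis-promoter reporter units, HepG2 cells received test chemicals for 24 h. Reporter mRNA induction, detected by fluorescence after RT-PCR and capillary electrophoresis, was scored relative to DMSO.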

[5] = molecular target: Aryl hydrocarbon receptor (Homo sapiens) (UniProt P35869); test: ATG_Ahr_CIS: Attagene CIS-FACTORIAL HepG2 Assay for human Aryl Hydrocarbon Receptor (Ahr) (AID 2282930); conditions: HepG2 AhR cis-factorial reporter transcription; actives raise or lower the signal
Sequence of Aryl hydrocarbon receptor (Homo sapiens) (P35869 whole entry, looked up): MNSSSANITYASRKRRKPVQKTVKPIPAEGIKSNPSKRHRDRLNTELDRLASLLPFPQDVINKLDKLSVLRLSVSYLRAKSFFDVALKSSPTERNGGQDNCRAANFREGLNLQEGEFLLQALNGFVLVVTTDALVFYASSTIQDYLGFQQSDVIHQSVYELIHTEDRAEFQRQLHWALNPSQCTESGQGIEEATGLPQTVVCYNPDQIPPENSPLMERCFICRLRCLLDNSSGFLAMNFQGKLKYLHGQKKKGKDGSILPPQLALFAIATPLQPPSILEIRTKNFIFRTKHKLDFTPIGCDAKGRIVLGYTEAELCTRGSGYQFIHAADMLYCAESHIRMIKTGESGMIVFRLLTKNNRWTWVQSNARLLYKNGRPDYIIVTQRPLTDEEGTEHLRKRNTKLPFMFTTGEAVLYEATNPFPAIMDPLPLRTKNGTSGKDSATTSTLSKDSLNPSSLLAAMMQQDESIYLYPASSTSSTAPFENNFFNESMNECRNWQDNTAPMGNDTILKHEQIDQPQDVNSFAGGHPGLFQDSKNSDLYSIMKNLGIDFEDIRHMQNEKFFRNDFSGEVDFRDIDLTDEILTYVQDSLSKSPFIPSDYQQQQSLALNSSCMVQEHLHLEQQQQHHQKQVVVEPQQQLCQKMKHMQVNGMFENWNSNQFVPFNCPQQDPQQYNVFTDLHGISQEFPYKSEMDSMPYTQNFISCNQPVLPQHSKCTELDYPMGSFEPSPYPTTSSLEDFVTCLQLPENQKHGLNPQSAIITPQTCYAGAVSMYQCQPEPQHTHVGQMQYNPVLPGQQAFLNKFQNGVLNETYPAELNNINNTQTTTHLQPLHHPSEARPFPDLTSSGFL
In short: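 HepG2 cells transiently transfected with cis-element-driven multiplexed reporter units; endogenous AhR activity read as reporter mRNA 24 h after dosing, via RT-PCR, 6-FAM labelling, HpaI digestion and capillary electrophoresis. Bidirectional fit relative to DMSO.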

[6] = ATG_AP_2_CIS: Attagene CIS-FACTORIAL HepG2 Assay for human Activator Protein 2 (AP-2) (AID 2282932); conditions: HepG2 AP-2 cis-reporter, Attagene transcription factor profiling; actives raise or lower the signal
In short: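 Liver-derived HepG2 line, cis-reporter system measuring endogenous factors; 24 h dosing; reporter mRNA detected by fluorescent RT-PCR and capillary electrophoresis.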

[7] = ATG_BRE_CIS: Attagene CIS-FACTORIAL HepG2 Assay for human Bone Morphogenetic Protein (BMP) Response Element (BRE) (AID 2282933); conditions: HepG2 BMP response element reporter, Attagene transcription factor profiling; actives raise or lower the signal
In short: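 HepG2 cells transiently transfected with multiplexed cis-element reporter units were dosed with chemical for 24 h. Reporter mRNA was measured by RT-PCR with fluorescent labelling, HpaI digestion and capillary electrophoresis; bidirectional fitting relative to DMSO.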

[8] = molecular target: Transcription factor E2F1 (Homo sapiens) (UniProt Q01094); test: ATG_E2F_CIS: Attagene CIS-FACTORIAL HepG2 Assay for human E2F Transcription Factor 1 (AID 2282935); conditions: HepG2 Attagene cis-reporter, E2F reporter RNA transcripts; actives raise or lower the signal
Sequence of Transcription factor E2F1 (Homo sapiens) (Q01094 whole entry, looked up): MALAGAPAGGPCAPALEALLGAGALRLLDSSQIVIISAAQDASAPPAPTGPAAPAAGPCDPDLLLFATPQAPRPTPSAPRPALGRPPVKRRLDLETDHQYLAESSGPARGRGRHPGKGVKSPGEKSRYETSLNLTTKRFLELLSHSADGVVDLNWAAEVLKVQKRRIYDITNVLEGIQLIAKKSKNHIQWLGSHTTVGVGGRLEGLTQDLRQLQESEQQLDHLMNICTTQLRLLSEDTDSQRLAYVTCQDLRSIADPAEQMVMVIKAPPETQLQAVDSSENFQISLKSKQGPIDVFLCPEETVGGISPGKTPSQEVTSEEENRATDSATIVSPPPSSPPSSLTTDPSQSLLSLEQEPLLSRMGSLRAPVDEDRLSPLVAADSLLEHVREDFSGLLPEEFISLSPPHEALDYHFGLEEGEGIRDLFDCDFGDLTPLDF
In short: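 Liver-derived HepG2 cells expressing transfected promoter-driven reporter units received test chemical for 24 hours. Signal gains or losses were fitted bidirectionally against DMSO.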

[9] = ATG_E_Box_CIS: Attagene CIS-FACTORIAL HepG2 Assay for human Enhancer Box (E-box) (AID 2282936); conditions: HepG2 E-box cis-reporter transcription, actives raise or lower the signal
In short: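 In this cell-based setup, HepG2 cells bearing transfected promoter-driven reporter units were exposed to chemicals for 24 h; reporter transcripts were amplified, 6-FAM-labelled, cut with HpaI and sized by capillary electrophoresis.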

[10] = ATG_EGR_CIS: Attagene CIS-FACTORIAL HepG2 Assay for human Early Growth Response 1 (EGR1) (AID 2282938); conditions: HepG2 Attagene CIS-FACTORIAL EGR reporter mRNA; actives raise or lower the signal
In short: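 Fluorescent capillary-electrophoresis signal of reporter cDNA fragments serves as read-out. HepG2 cells bear transiently transfected cis-promoter reporter units and are exposed 24 h; gain- or loss-of-signal is fitted against DMSO.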

[11] = ATG_M_19_CIS: Attagene CIS-FACTORIAL HepG2 Assay for M19 Transcription Factor (Internal Marker) (AID 2282939); conditions: HepG2 Attagene CIS-FACTORIAL M19 internal marker reporter; actives raise or lower the signal
In short: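 HepG2 cells transiently transfected with cis-regulated multiple reporter transcription units were dosed for 24 h; reporter mRNA was quantified by RT-PCR, 6-FAM primer-extension labelling, HpaI digestion and capillary electrophoresis, with bidirectional fitting against DMSO baseline.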

[12] = ATG_ERE_CIS: Attagene CIS-FACTORIAL HepG2 Assay for Estrogen Response Element (ERE) (AID 2282940); conditions: HepG2 ERE cis-reporter, Attagene RNA transcript; actives raise or lower the signal
In short: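 HepG2 cells transiently transfected with cis-promoter-driven multiplexed reporter transcription units report endogenous TF activity. After 24 h compound exposure, reporter mRNA is quantified by RT-PCR with capillary electrophoresis fluorescence; bidirectional fitting versus DMSO baseline.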

[13] = ATG_Ets_CIS: Attagene CIS-FACTORIAL HepG2 Assay for human Erythroblast Transformation Specific (ETS) (AID 2282941); conditions: HepG2 ETS cis-reporter transcription, actives raise or lower the signal
In short: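 Multiplexed reporter transcript profiling: HepG2, 24 h treatment, total RNA to cDNA, PCR, 6-FAM labelling, HpaI cut, capillary electrophoresis. Gain- or loss-of-signal fitted against DMSO.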

[14] = molecular target: Hepatocyte nuclear factor 3-beta (Homo sapiens) (UniProt Q9Y261); test: ATG_FoxA2_CIS: Attagene CIS-FACTORIAL HepG2 Assay for human Forkhead box A2 (FOXA2) (AID 2282942); conditions: HepG2 cis-reporter transcription factor activity, 24 h; actives raise or lower the signal
Sequence of Hepatocyte nuclear factor 3-beta (Homo sapiens) (Q9Y261 whole entry, looked up, the tested form may be a part): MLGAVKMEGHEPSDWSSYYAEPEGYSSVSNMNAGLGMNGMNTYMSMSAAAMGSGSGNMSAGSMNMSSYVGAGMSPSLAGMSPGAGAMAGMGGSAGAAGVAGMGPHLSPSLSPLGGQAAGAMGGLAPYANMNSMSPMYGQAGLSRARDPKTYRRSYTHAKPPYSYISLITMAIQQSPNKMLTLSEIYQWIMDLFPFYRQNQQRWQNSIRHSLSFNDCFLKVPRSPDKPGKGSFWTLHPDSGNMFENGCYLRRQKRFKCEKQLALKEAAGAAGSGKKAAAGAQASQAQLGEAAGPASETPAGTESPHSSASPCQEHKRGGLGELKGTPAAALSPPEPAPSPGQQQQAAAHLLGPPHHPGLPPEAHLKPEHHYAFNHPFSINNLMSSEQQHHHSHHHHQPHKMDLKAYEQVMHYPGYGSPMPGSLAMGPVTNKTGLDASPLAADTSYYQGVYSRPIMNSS
In short: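 Fluorescence signal of reporter cDNA fragments, separated by capillary electrophoresis, reflects endogenous transcription factor activity in transfected HepG2 after 24 h. Both increases and decreases fitted against DMSO.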

[15] = ATG_FoxO_CIS: Attagene CIS-FACTORIAL HepG2 Assay for human Forkhead box O (FoxO) (AID 2282943); conditions: HepG2 Attagene cis-reporter, FoxO element, mRNA; actives raise or lower the signal
In short: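 HepG2 cells transiently transfected with cis-element-driven reporter units report endogenous FoxO activity. After 24 h chemical exposure, reporter mRNA quantified by RT-PCR, fluorescent labeling, HpaI digestion and capillary electrophoresis; bidirectional fit versus DMSO.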

[16] = ATG_GATA_CIS: Attagene CIS-FACTORIAL HepG2 Assay for human GATA Binding Protein (AID 2282944); conditions: HepG2 GATA cis-element reporter, Attagene multiplex mRNA; actives raise or lower the signal
In short: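 HepG2 cells transiently transfected with multiplexed cis-element reporter units reflecting endogenous transcription factor activity; reporter mRNA measured after 24 h dosing by RT-PCR, 6-FAM labeling, HpaI digestion and capillary electrophoresis. Bidirectional fitting versus DMSO baseline.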

[17] = ATG_AP_1_CIS: Attagene CIS-FACTORIAL HepG2 Assay for human Activator Protein 1 (AP-1) (AID 2282931); conditions: HepG2 Attagene cis-factorial AP-1 reporter mRNA; actives raise or lower the signal
In short: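 After 24 h incubation with test chemical, RNA from transfected HepG2 cells was reverse-transcribed, amplified, fluorescently labelled and digested before capillary electrophoresis. Reporters were driven by cis-regulatory promoters; activity fitted bidirectionally versus DMSO.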

[18] = ATG_M_61_CIS: Attagene CIS-FACTORIAL HepG2 Assay for M61 Transcription Factor (Internal Marker) (AID 2282937); conditions: HepG2 Attagene CIS-FACTORIAL M61 internal marker reporter; actives raise or lower the signal
In short: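 Using transiently transfected HepG2 liver cells, reporter transcript levels were assessed 24 h post-dosing by RT-PCR and capillary electrophoresis. Changes in either direction were fitted relative to DMSO controls.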

[19] = molecular target: Retinoic acid receptor alpha (Homo sapiens) (UniProt P10276); test: ATG_DR5_RAR_CIS: Attagene CIS-FACTORIAL HepG2 Assay for human Retinoic Acid Receptor Alpha (RARE), DR5 submotif (AID 2282934); conditions: HepG2 Attagene cis-factorial RARE DR5 reporter, mRNA; actives raise or lower the signal
Sequence of Retinoic acid receptor alpha (Homo sapiens) (P10276 whole entry, looked up): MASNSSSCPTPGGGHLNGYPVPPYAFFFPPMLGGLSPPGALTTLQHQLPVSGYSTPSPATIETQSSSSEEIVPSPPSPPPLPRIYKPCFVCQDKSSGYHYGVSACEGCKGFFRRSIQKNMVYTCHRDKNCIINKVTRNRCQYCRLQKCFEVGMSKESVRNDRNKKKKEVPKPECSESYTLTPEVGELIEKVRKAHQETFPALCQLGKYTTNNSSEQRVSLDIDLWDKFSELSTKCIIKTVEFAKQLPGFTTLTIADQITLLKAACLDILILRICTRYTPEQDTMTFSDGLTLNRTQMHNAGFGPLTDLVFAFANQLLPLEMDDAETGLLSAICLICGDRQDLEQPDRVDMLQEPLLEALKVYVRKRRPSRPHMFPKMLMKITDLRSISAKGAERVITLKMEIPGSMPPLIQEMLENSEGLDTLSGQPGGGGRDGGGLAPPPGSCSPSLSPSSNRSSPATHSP
In short: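 HepG2 cells transiently transfected with multiplexed reporter units; DR5 cis-element drives reporter through endogenous transcription factors. After 24 h dosing, reporter mRNA quantified by RT-PCR, fluorescent labeling, HpaI digestion and capillary electrophoresis; bidirectional fitting versus DMSO.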

Measured: AC50

CCCCCC(=O)O[C@]1(C(C)=O)CC[C@H]2[C@@H]3CCC4=CC(=O)CC[C@]4(C)[C@H]3CC[C@@]21C
active: [1] 6.58 µM | [2] 8.6 µM | [7] 7.66 µM
not listed: [17] | [18] | [19]
inactive: all other assays above

N#CCCCC(C#N)CCC#N (stereo unspecified)
not listed: [8] | [19]
inactive: all other assays above

CC(C)C(=O)c1ccccc1
active: [12] 0.5 µM
not listed: [7] | [8] | [18]
inactive: all other assays above

CC=CC(=O)C1=C(C)C=CCC1(C)C
not listed: [7] | [13] | [19]
inactive: all other assays above

O=c1cc[nH]cc1
not listed: [17] | [19]
inactive: all other assays above

CC(C)C(=O)OCC=Cc1ccccc1
not listed: [7] | [19]
inactive: all other assays above

CC1COC(=O)O1 (stereo unspecified)
not listed: [17] | [19]
inactive: all other assays above

CC(C)Cc1ccccc1
not listed: [17] | [19]
inactive: all other assays above

COc1ccc(N)c(C)c1
active: [17] 70 µM | [12] 25.5 µM
not listed: [7] | [18] | [19]
inactive: all other assays above

CCCCOCC(C)OCC(C)O (stereo unspecified)
not listed: [17] | [18] | [19]
inactive: all other assays above

CCCCCCCCCCCCOC(C)=O
not listed: [7] | [8] | [19]
inactive: all other assays above

C1COCO1
not listed: [17] | [19]
inactive: all other assays above

CCCCCCCCCOS(=O)(=O)O
active: [4] 78.7 µM | [12] 5.14 µM
not listed: [7] | [19]
inactive: all other assays above

COc1ccccc1O
not listed: [7] | [19]
inactive: all other assays above

O=S(=O)(O)c1cc(S(=O)(=O)O)c2c(N=Nc3ccccc3)c(O)ccc2c1
not listed: [7] | [8] | [17] | [18] | [19]
inactive: all other assays above
